Measurements: PMC10812921, “Transcriptional Coactivator BOB1 (OBF1, OCA-B) Modulates the Specificity of DNA Recognition by the POU-Domain Factors OCT1 and OCT2 in a Monomeric Configuration”

These sequences were tested against POU1 (OCT1 POU domain);BOB1 (OBF1, OCA-B) (human;human, UniProt P14859;Q16633 260-458;1-256, |) (assay: EMSA-SELEX-seq; with BOB1 (ternary complex band); 20 mM Tris-HCl pH 7.6, 140 mM NaCl, 10% glycerol, 0.5 mM EDTA, 0.05% Triton X-100, 0.1 mg/mL BSA, 0.1 mg/mL poly(dI-dC), 5 mM DTT, room temperature, 20 min; high values mean tight binding). Conditions: protein: recombinant;recombinant; copies: 1;1; dsDNA, one strand shown.
How it was run: (§1)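 Binding preference means the percentage of sequenced 8-mers matching a motif pattern. Tagged POU-domain proteins (30 ng), expressed in E. coli BL21, purified under denaturing conditions and renatured, were mixed with 300 ng of a PCR-amplified double-stranded random 35-nt library, with or without 28 ng coactivator protein, for 20 min at RT in 20 μL Tris–HCl pH 7.6 binding buffer. Selection was repeated over four rounds of excising complex bands from native 6% PAGE, eluting and PCR amplification, followed by Illumina sequencing.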
For AAACTAAA, the binding signal was 0.0523 % of ANNNNAAN 8-mers. In the case of AACCTAAG, the binding signal is reported as 0.018 % of ANNNNAAN 8-mers. For ACTTAAAG, the binding signal was 0.0328 % of ANNNNAAN 8-mers. In the case of AACAAAAT, the binding signal is reported as 0.14 % of ANNNNAAN 8-mers. In the case of AAGTGAAA, the binding signal is reported as 0.0788 % of ANNNNAAN 8-mers. In the case of ACCCCAAA, the binding signal is reported as 0.0109 % of ANNNNAAN 8-mers. For AGCTCAAG, the binding signal was 0.0187 % of ANNNNAAN 8-mers. With ACTTCAAA the binding signal was 0.0336 % of ANNNNAAN 8-mers. For ATATCAAG, the binding signal was 0.0453 % of ANNNNAAN 8-mers. AGTGTAAA was tested, and the binding signal was 0.0687 % of ANNNNAAN 8-mers. ATCACAAA was tested, and the binding signal was 0.0539 % of ANNNNAAN 8-mers. ATACTAAA was tested, and the binding signal was 0.0499 % of ANNNNAAN 8-mers. For AGAGAAAC, the binding signal was 0.0332 % of ANNNNAAN 8-mers. AATGAAAC was tested, and the binding signal was 0.0433 % of ANNNNAAN 8-mers. In the case of ACCGAAAG, the binding signal is reported as 0.0164 % of ANNNNAAN 8-mers. With ACTGCAAA the binding signal was 0.0535 % of ANNNNAAN 8-mers. With AAACCAAA the binding signal was 0.0761 % of ANNNNAAN 8-mers. For ATCATAAG, the binding signal was 0.0379 % of ANNNNAAN 8-mers. In the case of AGGTAAAA, the binding signal is reported as 0.146 % of ANNNNAAN 8-mers. ATCCGAAG was tested, and the binding signal was 0.0304 % of ANNNNAAN 8-mers. In the case of AACCTAAT, the binding signal is reported as 0.0386 % of ANNNNAAN 8-mers. In the case of ATAGGAAA, the binding signal is reported as 0.213 % of ANNNNAAN 8-mers. With AAGCGAAT the binding signal was 0.0531 % of ANNNNAAN 8-mers. With ATCTGAAG the binding signal was 0.0359 % of ANNNNAAN 8-mers. For AATAGAAG, the binding signal was 0.0558 % of ANNNNAAN 8-mers. AAGTCAAT was tested, and the binding signal was 0.0535 % of ANNNNAAN 8-mers. For AGTGGAAG, the binding signal was 0.0414 % of ANNNNAAN 8-mers. In the case of AGTCAAAA, the binding signal is reported as 0.265 % of ANNNNAAN 8-mers. AACGGAAT was tested, and the binding signal was 0.0601 % of ANNNNAAN 8-mers. For ACCTGAAT, the binding signal was 0.0359 % of ANNNNAAN 8-mers. For ACCAGAAC, the binding signal was 0.0129 % of ANNNNAAN 8-mers. With AGCGCAAG the binding signal was 0.0144 % of ANNNNAAN 8-mers. AAAACAAC was tested, and the binding signal was 0.0609 % of ANNNNAAN 8-mers. With AAAACAAG the binding signal was 0.087 % of ANNNNAAN 8-mers. In the case of AAGCTAAC, the binding signal is reported as 0.0191 % of ANNNNAAN 8-mers. In the case of AGGGGAAA, the binding signal is reported as 0.109 % of ANNNNAAN 8-mers. For ATCTTAAT, the binding signal was 0.103 % of ANNNNAAN 8-mers. ACTTGAAA was tested, and the binding signal was 0.0433 % of ANNNNAAN 8-mers. With AAGGCAAC the binding signal was 0.0195 % of ANNNNAAN 8-mers. With ATTTCAAA the binding signal was 0.103 % of ANNNNAAN 8-mers.

What follows are sequences tested against T1, POU2 (OCT2 POU domain);BOB1 (OBF1, OCA-B) (human;human, UniProt P09086;Q16633 175-386;1-256, |) in the same assay as above. Conditions: protein: recombinant;recombinant; copies: 1;1; dsDNA, one strand shown.
T1 sequence 1: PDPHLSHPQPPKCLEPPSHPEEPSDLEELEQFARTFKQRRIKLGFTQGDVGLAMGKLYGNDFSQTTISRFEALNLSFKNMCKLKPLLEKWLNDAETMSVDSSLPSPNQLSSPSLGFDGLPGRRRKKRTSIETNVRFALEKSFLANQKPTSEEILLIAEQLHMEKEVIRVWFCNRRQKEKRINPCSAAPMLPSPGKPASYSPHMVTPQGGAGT
T1 sequence 2: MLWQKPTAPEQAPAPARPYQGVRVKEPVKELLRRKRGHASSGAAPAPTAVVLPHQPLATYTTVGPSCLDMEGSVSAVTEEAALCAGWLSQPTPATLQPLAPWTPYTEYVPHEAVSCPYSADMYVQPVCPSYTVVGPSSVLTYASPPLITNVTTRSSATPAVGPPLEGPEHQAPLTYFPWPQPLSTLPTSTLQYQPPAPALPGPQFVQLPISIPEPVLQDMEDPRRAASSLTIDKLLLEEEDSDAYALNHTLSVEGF
How it was run: as §1
In the case of AAACTAAA, the binding signal is reported as 0.0471 % of ANNNNAAN 8-mers. In the case of AACCTAAG, the binding signal is reported as 0.0173 % of ANNNNAAN 8-mers. For ACTTAAAG, the binding signal was 0.0462 % of ANNNNAAN 8-mers. With AACAAAAT the binding signal was 0.0982 % of ANNNNAAN 8-mers. With AAGTGAAA the binding signal was 0.0627 % of ANNNNAAN 8-mers. For ACCCCAAA, the binding signal was 0.0124 % of ANNNNAAN 8-mers. AGCTCAAG was tested, and the binding signal was 0.0206 % of ANNNNAAN 8-mers. With ACTTCAAA the binding signal was 0.0256 % of ANNNNAAN 8-mers. ATATCAAG was tested, and the binding signal was 0.0479 % of ANNNNAAN 8-mers. In the case of AGTGTAAA, the binding signal is reported as 0.052 % of ANNNNAAN 8-mers. In the case of ATCACAAA, the binding signal is reported as 0.0438 % of ANNNNAAN 8-mers. ATACTAAA was tested, and the binding signal was 0.0594 % of ANNNNAAN 8-mers. In the case of AGAGAAAC, the binding signal is reported as 0.0231 % of ANNNNAAN 8-mers. With AATGAAAC the binding signal was 0.0487 % of ANNNNAAN 8-mers. With ACCGAAAG the binding signal was 0.0149 % of ANNNNAAN 8-mers. ACTGCAAA was tested, and the binding signal was 0.0264 % of ANNNNAAN 8-mers. For AAACCAAA, the binding signal was 0.0446 % of ANNNNAAN 8-mers. In the case of ATCATAAG, the binding signal is reported as 0.0421 % of ANNNNAAN 8-mers. For AGGTAAAA, the binding signal was 0.085 % of ANNNNAAN 8-mers. In the case of ATCCGAAG, the binding signal is reported as 0.0338 % of ANNNNAAN 8-mers. AACCTAAT was tested, and the binding signal was 0.0438 % of ANNNNAAN 8-mers. With ATAGGAAA the binding signal was 0.146 % of ANNNNAAN 8-mers. In the case of AAGCGAAT, the binding signal is reported as 0.0429 % of ANNNNAAN 8-mers. In the case of ATCTGAAG, the binding signal is reported as 0.0413 % of ANNNNAAN 8-mers. For AATAGAAG, the binding signal was 0.057 % of ANNNNAAN 8-mers. For AAGTCAAT, the binding signal was 0.0677 % of ANNNNAAN 8-mers. In the case of AGTGGAAG, the binding signal is reported as 0.0405 % of ANNNNAAN 8-mers. With AGTCAAAA the binding signal was 0.115 % of ANNNNAAN 8-mers. AACGGAAT was tested, and the binding signal was 0.0627 % of ANNNNAAN 8-mers. With ACCTGAAT the binding signal was 0.0438 % of ANNNNAAN 8-mers. With ACCAGAAC the binding signal was 0.0223 % of ANNNNAAN 8-mers. With AGCGCAAG the binding signal was 0.0165 % of ANNNNAAN 8-mers. For AAAACAAC, the binding signal was 0.0462 % of ANNNNAAN 8-mers. For AAAACAAG, the binding signal was 0.0751 % of ANNNNAAN 8-mers. AAGCTAAC was tested, and the binding signal was 0.0215 % of ANNNNAAN 8-mers. With AGGGGAAA the binding signal was 0.0826 % of ANNNNAAN 8-mers. In the case of ATCTTAAT, the binding signal is reported as 0.135 % of ANNNNAAN 8-mers. In the case of ACTTGAAA, the binding signal is reported as 0.0371 % of ANNNNAAN 8-mers. AAGGCAAC was tested, and the binding signal was 0.0264 % of ANNNNAAN 8-mers. For ATTTCAAA, the binding signal was 0.0751 % of ANNNNAAN 8-mers.
